# Rows were chosen to be rich in hits. Some 14% of all compounds tested hit in one or more screens of this group.
# HCV inhibitor: blocks hepatitis C virus | Huh7.5.1 HCVcc-Cre infection, luciferase reporter, 44 h | Potency, µM (highest dose often 41.8 µM), for inactives: at the top dose activity change, negative = inhibition, usual class: inhibitors | 340,000 tested, 3.4% active; also: potency is read from the fitted curve at half-maximal effect
#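 Cells seeded at 1,000/well and cultured 4 h, then compounds added followed by HCVcc-Cre virus (~0.5 moi). After 44 h further culture, luciferase substrate was added, plates held 15 min at room temperature, and luminescence read for 15 sec.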
# Pf growth 96h: P. falciparum growth inhibition at 96 hours; P. falciparum luciferase reporter growth, 96 h; Potency, µM (titrated, usually from 28.7 µM), for the others: at the highest dose activity change, negative = inhibition, actives largely listed as inhibitors; 320,000 tested, 6.9% active; also: potency is read from the fitted curve at half-maximal effect
#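 Plates of compound plus infected erythrocytes (2% hematocrit, 0.05% parasitemia final) incubate 96 hours, 37 C, 5% CO2. Detection reagent added; reduced luminescence from the parasites' luciferase reporter flags inhibition.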
# HCMV inh: human cytomegalovirus inhibition. HFF cells, HCMV-luciferase reporter, 72 h; hits give low values. activity change, negative = inhibition, % at 57.5 µM. 410,000 tested, 4.5% active. AID 1259415; in the data active = activity change below about -60%; inconclusive = no clear call, values can overlap the other calls; inactive = above about -39%
#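 Luciferase read-out from HCMV-luciferase-infected HFFs (MOI 1 PFU/cell) 72 h post infection at 37C; compounds added after 16 h cell attachment; activity normalized between buffer-only basal and Salinomycin (10uM) inhibitor controls.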
# MARV entry inh: inhibitors of Marburg virus binding or cell entry. Potency, µM (series often up to 37.8 µM), for inactives: at the highest dose activity change, negative = inhibition, hits mostly inhibitors. Marburg virus pseudotyped entry inhibition, cell reporter. 300,000 tested, 1.8% active; calls by dose curve; tested in HEK293 cells; also: potency is read from the fitted curve at half-maximal effect
# Pf growth 48h: inhibits P. falciparum growth in the first generation, 48 h. Potency, µM (series often up to 28.7 µM), inactives show top-dose activity change, negative = inhibition, usual class: inhibitors. AID 504832. 310,000 tested, 5.9% active. P. falciparum luciferase growth in erythrocytes, 48 h; also: potency is read from the fitted curve at half-maximal effect
#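 Compounds are pin-transferred into medium, infected erythrocytes (2% hematocrit, 0.1% parasitemia final) are added, and plates sit one parasite generation at 37 C in 5% CO2. Detection reagent is then added and luminescence measured.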
# LASV entry inh: inhibitors of Lassa virus binding or cell entry; Potency, µM (highest dose often 37.9 µM), inactives show at the highest dose activity change, negative = inhibition, actives largely listed as inhibitors; Lassa virus pseudotype entry inhibition, cell reporter; 300,000 tested, 1.2% active; AID 540256; calls by dose curve; tested in HEK293 cells; also: potency is read from the fitted curve at half-maximal effect; nearly all actives have a fitted effect of over 50% in size
# Starred values were filed as active, the others as inactive; ? = inconclusive; · = no result given; [ ] = remark or other dose. Unless noted, calls follow the shape of the dose curve; as a rule, active = well fitted inhibition curve with a large enough effect; inconclusive = small, poorly fitted or top-dose-only effect, or another doubt; inactive = no such curve, though single readings can be large or run the other way. % is scaled to controls: 0 for no effect and ±100 for the full control effect.
SMILES,HCV inhibitor,Pf growth 96h,HCMV inh,MARV entry inh,Pf growth 48h,LASV entry inh
O=C(C1CCN(Cc2ccc(Cl)cc2)CC1)N1CCN(C(c2ccccc2)c2ccccc2)CC1,?,36.5%,8.2,?,?,?
CC(=O)c1ccc(Nc2cc(C)nc3c(C)cc(C)cc23)cc1,?,?,?,4.11µM*,11.7µM*,?
Cc1cc(NC(=O)CCC(=O)N(c2ccc(F)cc2)C2(C(=O)NC3CCCCC3)CCCC2)no1,-22.3%,128.2%,-21.5,11.2µM*,?,-22.8%
CCOC(=O)[C@]12Cc3cc(OC)ccc3[C@H]1N(CCC(=O)OC)C(=O)c1cc(OC)ccc12,·,·,-107.4*,·,·,·
Cc1nn(Cc2ccccc2)c2sc(C(=O)N3CCN(Cc4ccc5c(c4)OCO5)CC3)cc12,?,?,-12.4,?,10.4µM*,?
Cc1ccc(Cl)c2sc(N3CCN(C(=O)C4CC4)CC3)nc12,·,·,-21.1,·,·,-18.9%[46.1 µM]
Cc1ccc(S(=O)(=O)NCC(NCc2ccc(F)cc2)c2ccccc2)cc1 (stereo not drawn),12.8%,?,-23.6,?,?,-18.5%
Cc1cccc(C(=O)NNC(=O)C2CCCCC2)c1O,·,·,-18.6,·,·,·
COc1ccc(C(=O)Nc2ccc(S(=O)(=O)N(C)c3ccccc3)cc2)cc1,12.6µM*,·,-68.9*,?,·,?
CCOc1cc(CNCCSc2nnnn2C)cc(Br)c1OCc1ccc(F)cc1,?,10.4µM*,-2.6,?,?,?
Cc1c(-c2ccccc2)sc(N)c1C(=O)N1CCOCC1,4.2%,4.1%,-13.8,1.2%,13.1µM*,-19.5%
C=CCOc1c(Br)cc(CNc2ccc(NC(=O)C(C)C)c(OC)c2)cc1OC,10µM*,8.28µM*,-98.2*,?,?,?
CN1CCN(S(=O)(=O)c2cccc(C(=O)N(Cc3ccccc3)c3ccccc3)c2)CC1,0.1%,·,-5.0,16.4%,·,12.9%
CS(=O)(=O)N(CC(=O)Nc1ccccc1C(=O)N1CCOCC1)c1cccc(F)c1,18.4%,2.62µM*,27.0,6.2%,-0.1%,7.6%
Cc1ccc(CNC(=O)c2ccc(COc3ccccc3)cc2)cc1,3.9%,-10.0%,-63.4*,-4.4%,-5.2%,?
CCc1nc2ccc(C(=O)N3CCN(C(=O)c4ccco4)CC3)cn2c1N(C)C(=O)c1cccc(OC)c1,·,·,-2.0,·,·,·
CSc1ccc(CNC(=O)Cn2nc(C)c3c(C)n(-c4ccc(C)cc4)nc3c2=O)cc1,12.0%,2.62µM*,-12.9,·,32.2%,·
COc1ccc(Cl)cc1NS(=O)(=O)c1cccc(C(=O)NCC2(N(C)C)CCCCC2)c1,?,14.7µM*,-9.4,?,?,-28.2%
O=C(NC1CCCC1)C(c1ccccc1)N(Cc1ccccc1)C(=O)c1csnn1 (stereo not drawn),1.1%,?,-6.7,?,?,8.5%[46.1 µM]
CCOC(=O)N1CCN(C(=O)C[C@@H]2C[C@@]3(C(=O)OCC)CCCC=C3N(Cc3ccco3)C2=O)CC1,·,·,12.2,·,·,·
COc1ccc(N2CCN([C@H]3CC(=O)NC3=O)CC2)cc1,·,·,·,-7.0%,·,·
Cc1ccccc1OCCC(=O)Nc1cc(S(=O)(=O)N2CCOCC2)ccc1OC(C)C,?,13.1µM*,?,?,14.7µM*,-16.7%[46.1 µM]
Cc1cc(C)nc(N2CCN(c3nnnn3-c3ccccc3)CC2)n1,-3.7%,147.8%,-11.9,-2.0%[46.1 µM],16.5%,1.7%
CC(C)C(c1nnnn1C1CCCC1)N1CCCCC1 (stereo not drawn),24.2%,14.7µM*,30.0,-12.2%[46.1 µM],·,11.3%
O=C(Nc1ccc(NC(=O)c2ccc([N+](=O)[O-])o2)cc1Cl)c1ccco1,?,18.8%,-73.3*,-12.1%[46.1 µM],11.7µM*,-0.2%
SMILES,HCV inhibitor,Pf growth 96h,HCMV inh,MARV entry inh,Pf growth 48h,LASV entry inh
CN1CCN(c2ccc(Cl)cc2NC(=O)CCN2C(=O)c3ccccc3C2=O)CC1,-11.2%,?,101.4,·,7.5%,·
CC(=O)Nc1cccc(-c2nnc(-c3ccccc3)o2)c1,5.7%,·,113.0,?,27.6%,0.5%
CCn1nc(C)c(CCN(C)C(=O)Nc2ccc(C)c(Cl)c2)c1C,·,·,18.7,·,·,?
O=S(=O)(c1ccc(Br)cc1)N1CCCC1c1nc2ccccc2s1 (stereo not drawn),?,?,-27.6,3.6%[46.1 µM],10.4µM*,12.7%
CCOc1ccc(Nc2ccc(C(=O)O)cc2[N+](=O)[O-])cc1,5.2%,?,42.5,·,-1.1%[0.00184 µM],·
COc1ccc([C@H]2C[C@@H](O)[C@H](n3cc(C4CC4)nn3)CN2Cc2cccs2)cc1,·,·,-28.4,·,·,·
COc1ccc(OCCN(C)Cc2ccccc2)cc1,9.1%,-45.8%,-11.1,6.9%,28.0%,-0.3%
Cc1cc(=O)[nH]c(N=N/C(=N/Nc2ccc(O)cc2)c2ccccc2)n1,6.3%,·,68.3,?,?,20µM*
Cc1ccc(Cl)cc1NC(=O)CSc1ccc(C(=O)O)cn1,·,·,2.5,-4.6%[46.1 µM],·,1.1%[46.1 µM]
CCc1cccc(Nc2c3c(nc4ncnn24)CCC3)c1,?,3.9%,-10.1,·,?,·
Cc1ccc(-n2ccnc(NCCc3ccc(S(N)(=O)=O)cc3)c2=O)c(C)c1,·,·,-36.2,·,·,-11.9%[46.1 µM]
Cc1nc(OCC(=O)c2ccc(Cl)cc2)c(C#N)c2c1COC(C)(C)C2,?,11.7µM*,4.7,-11.9%,·,-4.8%
C[C@H](CCCC(C)(C)O)[C@H]1CC[C@H]2[C@@H]3CC=C4C[C@@H](O)CC[C@]4(C)[C@H]3CC[C@]12C,·,-5.9%,·,·,1.6%,·
COc1cc(NC(=O)C2CC(c3c(F)cccc3Cl)=NO2)cc(OC)c1OC (stereo not drawn),25.1µM*,15.5%,-26.8,?,9.1%,-14.1%[46.1 µM]
CCOC(=O)N1CCN(C(=O)Nc2cccc(Cl)c2)CC1,12.2%,11.7µM*,-25.7,-11.1%,·,-15.5%
COc1ccc(-c2oc3ccc(-c4cc(OC)c(OC)c(OC)c4)cc3c2C#Cc2ccsc2)cc1,-5.6%,7.38µM*,?,·,-40.7%,·
CC(=O)Nc1ccc(C2=NN(c3ccccc3)C(c3ccccc3)C2)cc1 (stereo not drawn),-23.0%,11.7µM*,22.2,-21.9%[46.1 µM],9.28µM*,-13.9%[46.1 µM]
CC(C)C(NS(=O)(=O)c1cccc(C(F)(F)F)c1)C(=O)N1CCc2ccccc2C1 (stereo not drawn),19.4%,?,-19.8,?,?,?
CCOc1ccccc1CNC(=O)Cn1nc(C)c2c(C)n(-c3ccc(C)cc3)nc2c1=O,2.82µM*,?,·,·,-17.6%,·
Cc1ccc(-n2nnnc2-c2cnc(N3CCCC3)nc2C(F)(F)F)cc1,11.2µM*,4.6%,?,-12.0%,·,?
Cc1ccc(S(=O)(=O)N2C=CC(=O)CC2c2cccs2)cc1 (stereo not drawn),·,·,39.7,·,·,·
COC(=O)NC(/C=C/c1ccco1)[C@@]1(C(=O)OC)CCCC1=O (stereo partly drawn),·,·,·,3.0%[14.2 µM],·,·
Cc1ccc(C=Nc2ccccc2C(N)=O)o1,11.1%,201.6%,3.5,0.0%,155.4%,-0.7%
O=c1c(Cl)c(Cl)cnn1Cc1nnc(-c2ccc(Cl)cc2)o1,10µM*,-42.6%,?,?,1.4%,?
Clc1ccc2c(c1)C(c1ccccc1Cl)=NCc1nnc(N3CCN(CCSc4ccccc4)CC3)n1-2,-26.9%,31.4%,18.7,?,-7.3%,-21.3%

# Bioassay records: PubChem BioAssay, National Center for Advancing Translational Sciences (NCATS)
